The list is not random: actives were taken first. Their share in the collection is about 17%.
TDP1 cell CPT: DT40-hTDP1 cell growth loss with CPT. chicken DT40 Tdp1-/-;hTDP1 cells + 20 nM CPT, ATP luminescence, 48 h. Potency, µM (doses to about 46.2 µM), for the others: at the top dose activity change, negative = growth inhibition, hits mostly inhibitors. 12% of 420,000 active; note: % is set by controls: 0 for no effect and ±100 for the full control effect; nearly all actives have a fitted effect of over 55% in size
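Chicken DT40 Tdp1-/- cells complemented with human TDP1, 400 cells/well, exposed to compounds plus 20 nM camptothecin for at least 48 h at 37 C; viability read as ATP content by CellTiter-Glo luminescence.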
ClpP mod: qHTS Assay for Activators of ClpP; ATP-dependent Clp protease proteolytic subunit (Bacillus subtilis (strain 168)), P80244; purified B. subtilis ClpP, FRET peptide cleavage, 20 min; Potency, µM (doses to about 57.5 µM), for inactives: at the top dose activity change, negative = active; 1.9% of 340,000 active; active = well fitted falling curve with a large enough effect; inconclusive = small, poorly fitted or top-dose-only effect; inactive = no such curve, though single readings can be large or run the other way; note: the source files actives as falling curves though it sought activators and does not explain the sign; nearly all actives have a fitted effect of over 65% in size
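ClpP 10 microg/mL final, pH 8 Tris/KCl buffer with BSA, glycerol, Tween-20; compound pinned in; FRET-FV substrate; RT 20 min; Ex320/Em430; ΔFRET vs ADEP 5.8 microM, DMSO, no enzyme.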
TDP1 block: blocks human tyrosyl-DNA phosphodiesterase 1; recombinant TDP1, AlphaScreen DNA substrate cleavage; AID 485290; 0.28% of 350,000 active; Potency, µM (highest dose often 130 µM), for inactives: at the top dose activity change, negative = inhibition, most hits filed as inhibitors; note: % is set by controls: 0 for no effect and ±100 for the full control effect; nearly all actives have a fitted effect of over 40% in size
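Steps: enzyme plus compound, 15 min RT; add biotin/phosphotyrosine-FITC oligonucleotide (15 nM final), react 5 min; add donor/acceptor beads (10 ug/ml final), 10 min; read AlphaScreen. Tdp1 at 1 nM final.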
TDP1 cell noCPT: qHTS for Inhibitors of human tyrosyl-DNA phosphodiesterase 1 (TDP1): qHTS in cells in absence of CPT; DT40 Tdp1-/- hTDP1 cells, no CPT, ATP luminescence, 48 h; Potency, µM (highest dose often 46.2 µM), inactives show at the top dose activity change, negative = growth inhibition, actives largely listed as inhibitors; 15% of 420,000 active; AID 686978, 2013; note: % is set by controls: 0 for no effect and ±100 for the full control effect; nearly all actives have a fitted effect of over 55% in size
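Chicken DT40 Tdp1-/- cells complemented with human TDP1, screened without camptothecin (DMSO vehicle only), 400 cells/well. Compounds pin-transferred, cells incubated at 37 °C for at least 48 hr. Growth read as ATP-dependent luminescence (CellTiter-Glo, 30 min at RT).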
* = called active by the depositor; [ ] = remark or other dose. Unless noted, calls come from the whole dose curve; as a rule, active = well fitted curve in the direction sought with a large enough effect; inconclusive = small, poorly fitted or top-dose-only effect, or another doubt; inactive = no such curve, though single readings can be large; an effect the other way counts as inactive or inconclusive. Potency is the fitted concentration of half-maximal effect.

Screening CCOC(=O)c1cnc(SC)nc1Nc1cccc(F)c1 returned TDP1 cell CPT -20%, ClpP mod 0%, TDP1 block -3% and TDP1 cell noCPT -8%.
O=C(CN(c1ccccc1)S(=O)(=O)c1ccc(F)cc1)NCc1cccs1 was read as TDP1 cell CPT -20%, ClpP mod 2%, TDP1 block -1% and TDP1 cell noCPT -16%.
For Cc1ccc(NC(=S)Nc2cccnc2)c(S(=O)(=O)N2CCCCC2)c1 the results were TDP1 cell CPT 23µM*, ClpP mod -5%, TDP1 block 5% and TDP1 cell noCPT 16µM*.
CCOc1cc2[nH]c(=O)n(CCCCC(=O)N3CCN(c4ccccc4OC)CC3)c(=O)c2cc1OCC was read as TDP1 cell CPT 13µM*, ClpP mod -10%, TDP1 block 0% and TDP1 cell noCPT 9.2µM*.
Screening CCCC(=O)Nc1nc(-c2ccc(Cl)s2)cs1 returned TDP1 cell CPT 16µM*, ClpP mod 2%, TDP1 block -1% and TDP1 cell noCPT 5.8µM*.
For CCCc1cc(=O)oc2cc(OC(C)C(=O)NC3CC(C)(C)NC(C)(C)C3)ccc12 (centres undefined) the results were TDP1 cell CPT -7%, ClpP mod 5%, TDP1 block 1% and TDP1 cell noCPT -9%.
CCCCS(=O)CC(O)CSc1nc(-c2ccc(OC)cc2)cc(-c2ccccc2)c1C#N (centres undefined) was read as TDP1 cell CPT inconclusive, ClpP mod 4%, TDP1 block 2%[2.28 µM] and TDP1 cell noCPT -19%.
Cc1c(N)cc[n+](CC(=O)c2ccccc2)c1C was read as TDP1 cell CPT 21µM*, TDP1 block 0% and TDP1 cell noCPT 21µM*.
Screening Cc1c(Cl)cccc1NC(=O)CSc1nnnn1C returned TDP1 cell CPT 6%, ClpP mod 1%, TDP1 block 0% and TDP1 cell noCPT inconclusive.
CCOc1ccc(-n2c(SCC(=O)N3CCc4ccccc43)nnc2-c2c[nH]c3ccccc23)cc1 was read as TDP1 cell CPT inconclusive, ClpP mod -5%, TDP1 block 3% and TDP1 cell noCPT inconclusive.
COc1ccc(N2CCCC2)c(NC(=O)c2ccc([N+](=O)[O-])o2)c1 was read as TDP1 cell CPT 7.3µM*, ClpP mod -10%, TDP1 block 19% and TDP1 cell noCPT 18µM*.
Screening Clc1cccc2c1Sc1ccccc1CC2N1CCNCC1 (centres undefined) returned TDP1 cell CPT 18µM*, ClpP mod 0%, TDP1 block 0% and TDP1 cell noCPT 18µM*.
`Cc1c(C(=O)NCc2ccccc2C(F)(F)F)sc(=O)n1Cc1ccc(F)cc1` gave TDP1 cell CPT 21µM*, ClpP mod 2% and TDP1 cell noCPT inconclusive.
Screening CC(C)c1ccc(C2c3c(-c4ccccc4O)n[nH]c3C(=O)N2CCc2ccccc2)cc1 (centres undefined) returned TDP1 cell CPT inconclusive, ClpP mod -5%, TDP1 block 2% and TDP1 cell noCPT 12µM*.
Screening COc1cc(CNC(C)(C)C)cc(Br)c1OCc1cccs1 returned TDP1 cell CPT inconclusive, ClpP mod -5%, TDP1 block 1% and TDP1 cell noCPT 15µM*.
For Cn1nnc(NCc2cc(Br)ccc2OCc2ccccc2F)n1 the results were TDP1 cell CPT -29%, ClpP mod -1%, TDP1 block -4% and TDP1 cell noCPT -10%.
For O=C(COc1ccc(Br)cc1CNCCc1ccccc1)NCc1ccccc1 the results were TDP1 cell CPT 12µM*, ClpP mod 0%, TDP1 block 3% and TDP1 cell noCPT 7.3µM*.
COCC1CCN(C(=O)c2ccc3nc(Cc4cccc(Cl)c4)oc3c2)CC1 was read as TDP1 cell CPT 21µM*, ClpP mod 0% and TDP1 cell noCPT 18µM*.
For C=C(C(=O)c1ccccc1)C(CC(=O)c1ccccc1)c1ccccc1 (centres undefined) the results were TDP1 cell CPT 4.6µM*, ClpP mod -2%, TDP1 block -5% and TDP1 cell noCPT 4.6µM*.
`Clc1ccc(N2CCN(c3ccnc(Cl)n3)CC2)cc1` gave TDP1 cell CPT -19%, ClpP mod 0% and TDP1 cell noCPT inconclusive.
CCOC(=O)c1ccc(OC)c(OC)c1Cl was read as TDP1 cell CPT 6%, ClpP mod 2%, TDP1 block 4% and TDP1 cell noCPT -10%.
Screening COc1ccc2c(Cl)c(C(=O)NN3CCN(C)CC3)sc2c1 returned TDP1 cell CPT inconclusive, ClpP mod -1%, TDP1 block -5% and TDP1 cell noCPT inconclusive.
For Cc1cccc(N2CCN(C(=O)c3cc4c(=O)n(C)c5ccccc5c4n3C)CC2C)c1 (centres undefined) the results were TDP1 cell CPT 18µM*, ClpP mod -4%, TDP1 block 11% and TDP1 cell noCPT 9.2µM*.
For N#Cc1nc(-c2ccc(OCc3ccc(Cl)cc3)cc2)oc1N1CCCCCC1 the results were TDP1 cell CPT inconclusive, ClpP mod 4%, TDP1 block 5% and TDP1 cell noCPT inconclusive.
Cc1ccc(-c2nn(-c3ccccc3)cc2C(=O)NCC2CCCO2)cc1 (centres undefined) was read as TDP1 cell CPT inconclusive, ClpP mod -3%, TDP1 block -5% and TDP1 cell noCPT inconclusive.
`CCOC(=O)c1cnc2c(C)cc(C)cc2c1NCCCN1CCOCC1` gave TDP1 cell CPT inconclusive, ClpP mod -18% and TDP1 cell noCPT inconclusive.
For CC(C)CCNC(=O)CCc1nnc(COc2ccccc2)o1 the results were TDP1 cell CPT -1%, TDP1 block -3% and TDP1 cell noCPT -18%.
NS(=O)(=O)c1ccc(CCNC(=O)c2ccc3nccnc3c2)cc1 was read as TDP1 cell CPT -8%, ClpP mod inconclusive, TDP1 block 7.9µM* and TDP1 cell noCPT -23%.
`CCSc1nsc(NC(=O)Nc2cccc(F)c2)n1` gave TDP1 cell CPT 21µM* and TDP1 cell noCPT 4.1µM*.
COc1ccc(CCNC(=O)c2cc3c(=O)n4ccccc4nc3n(CC3CCCO3)c2=N)cc1OC (centres undefined) was read as TDP1 cell CPT 21µM*, ClpP mod -16% and TDP1 cell noCPT inconclusive.
For CN1CCN(C(=O)c2ccc3c(=O)n(Cc4ccc(Cl)cc4)c(=S)[nH]c3c2)CC1 the results were TDP1 cell CPT 21µM*, ClpP mod 0%, TDP1 block 2% and TDP1 cell noCPT inconclusive.

High-throughput results as filed in PubChem.
